Inhibition data for 87 molecules are collected here from PubChem BioAssay AID686940 (The Scripps Research Institute Molecular Screening Center, 2013).

The whole screen tested about 370,000 compounds, of which about 2,600 (0.7%) were called active.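 The calls were made as follows: active = inhibition above a per-plate cutoff, mean inhibition of test wells between control levels plus 3 SD (cut at about 38% in these data); inactive = the rest.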 Shown is part of a subset that was picked to be rich in actives.

By inhibition is commonly meant the relative decrease from the control value, in per cent.

Sequence of COUP transcription factor 2 (Homo sapiens) (P24468 whole entry, looked up): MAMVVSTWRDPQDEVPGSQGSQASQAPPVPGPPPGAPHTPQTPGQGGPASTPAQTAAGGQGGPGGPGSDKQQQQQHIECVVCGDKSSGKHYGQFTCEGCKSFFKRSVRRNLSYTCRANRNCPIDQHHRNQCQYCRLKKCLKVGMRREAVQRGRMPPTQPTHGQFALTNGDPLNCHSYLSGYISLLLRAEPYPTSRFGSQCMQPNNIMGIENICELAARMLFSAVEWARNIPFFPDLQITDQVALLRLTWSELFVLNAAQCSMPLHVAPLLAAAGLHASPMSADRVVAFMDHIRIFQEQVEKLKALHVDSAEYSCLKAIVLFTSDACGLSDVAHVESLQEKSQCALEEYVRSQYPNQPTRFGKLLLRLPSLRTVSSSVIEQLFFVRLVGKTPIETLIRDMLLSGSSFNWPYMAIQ

The assay addresses COUP transcription factor 2 (Homo sapiens) (UniProt P24468). Description: NR2F2 transcriptional activity inhibitors, primary screen, cell-based, luciferase reporter, HEK293T, luminescence (AID 686940).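 Also: cells cotransfected with COUP-TFII expression vector driving the NGFI-A reporter; 0% = median of COUP-TF2 test wells and 100% = reporter-only cells.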 As to conditions: HEK293T NGFI-A luciferase reporter, at 8.6 µM, hits give high values. On the technique in general: In a reporter assay the amount or activity of a reporter protein is the signal.
Take `CN1OC[C@@H]2CN(S(=O)(=O)c3cccc(C(F)(F)F)c3)[C@H](c3ccc(-c4cc5ccccc5o4)cc3)C[C@@H]21`: the inhibition was 44.1% (active).

In the case of `C[C@@H]1C[C@@H]2O[C@H]2/C=C\C=C\C(=O)Cc2c(Cl)c(O)cc(O)c2C(=O)O1`, the inhibition was 61.7% (active).

As for `CC(C)C(C#CC1CC1)N(Cc1ccc2c(c1)OCO2)C(N)=NC(=O)/C=C/c1cccc(C(F)(F)F)c1` (configuration not stated), the inhibition is -0.2% (inactive).

In the case of `O=C1C=C(c2ccnc3cc(Cl)ccc23)C[C@@H](c2ccc3c(c2)OCO3)C1`, the inhibition was 56% (active).

Turning to `O=C(Nc1ccccc1)N1CCN(Cc2nc3ccccc3c(=O)[nH]2)CC1`, the inhibition was 13.6% (inactive).

As to `COc1ccc(-n2c(SCC(=O)Nc3ccc4cn[nH]c4c3)nnc2-c2cccnc2)cc1`, the inhibition was 9.8% (inactive).

As for `C[C@@H]1CN([C@@H](C)CO)C(=O)c2cccc(NC(=O)Nc3cccc4ccccc34)c2O[C@H]1CN(C)S(=O)(=O)c1ccccc1F`, the inhibition was 11.9% (inactive).

For `CCOC(=O)[C@@]12CN(C(=O)OC(C)(C)C)CC=C1N(Cc1ccc(OC)cc1)C(=O)[C@H]2CC(=O)NCc1ccc(OC)c(OC)c1`, the inhibition is -0.1% (inactive).

Regarding `COc1ccc([C@H]2OC(=O)C[C@H]2C(=O)N2CCN(c3ccccc3F)CC2)cc1OC`, the inhibition is -8.84% (inactive).

Consider `Cn1nccc1C(=O)NC1CCCc2c1cnn2-c1ccccc1F` (configuration not stated), for which the inhibition was 63.7% (active).

Regarding `O=S1(=O)c2c(cccc2N2CC[C@H](O)C2)O[C@@H]2CCN1C2`, the inhibition was 10.5% (inactive).

Take `Cc1ccc(S(=O)(=O)N2CCCC(C(=O)N3CCN(C)CC3)C2)cc1` (configuration not stated): the inhibition is 8.22% (inactive).

For the molecule `Cc1ccc(-n2c(SCC(=O)Nc3ccc(S(=O)(=O)Nc4nccs4)cc3)nnc2-c2ccccn2)cc1`, the inhibition was -5.91% (inactive).

With `COc1ccc(C(=O)OCCN2CCN(C3CN(Cc4cn(Cc5ccccc5F)nn4)S(=O)(=O)C3)CC2)cc1OC` (configuration not stated), the inhibition is 18.4% (inactive).

`CCCCN1CCN(C(=O)c2ccc3c(c2)NC(=O)C(C)(C)O3)CC1`: the inhibition was -23.3% (inactive).

As for `COCCn1c(SCC(=O)Nc2nc(C)cs2)nnc1C(C)C`, the inhibition was -1.64% (inactive).

Consider `Fc1ccc(-c2csc(-c3ccc(C4SCCS4)cc3)n2)cc1F`, for which the inhibition is 3.02% (inactive).

Regarding `CN(C(=O)c1cccc(NC(=O)Cc2ccc(NC(=O)C3CCN(C(=O)C4CCCCC4)CC3)cc2)c1)C1CCC1`, the inhibition is -2.15% (inactive).

On to `COC(=O)c1cc(S(=O)(=O)N2CCN(c3ccccc3C)CC2)cn1C`, for which the inhibition was 10.7% (inactive).

With `COc1ccc(C(=O)NC2CC(C)(C)Cc3c2cnn3-c2ccccc2)c(OC)c1` (configuration not stated), the inhibition is -0.91% (inactive).

`CCCCCCN1CCS(=O)(=O)N(Cc2ccc(C(F)(F)F)cc2)C(C(=O)OC)C1` (configuration not stated): the inhibition is 1.89% (inactive).

Take `O=C(CSc1nnc(COc2ccccc2)n1-c1ccc(Cl)cc1)Nc1ccc2c(c1)OCO2`: the inhibition was 7.15% (inactive).

For `Cc1ccccc1CN1CCCCC(NC(=O)c2cccc(C#N)c2)C1=O` (configuration not stated), the inhibition is -2.68% (inactive).

As for `COc1ccccc1NC(=O)CSc1nnc(CNC(=O)c2ccccc2F)o1`, the inhibition was 1.36% (inactive).

As to `O=C(c1cncc(Br)c1)N1CCN(c2ccc([N+](=O)[O-])cc2)CC1`, the inhibition was 9.04% (inactive).

As for `O=C(CN1CCC(NC(=O)NCc2ccccc2)CC1)Nc1ccc2c(c1)OCCO2`, the inhibition is -8.81% (inactive).

`Cc1cc(C(=O)NC2CC(C)(C)Cc3c2cnn3-c2ccccc2)n[nH]1` (configuration not stated): the inhibition was -4.58% (inactive).

For the molecule `CCCOC1CCCN(C(=O)c2cc(COc3cncc(Cl)c3)on2)C1` (configuration not stated), the inhibition is -19.1% (inactive).

Regarding `COC(=O)C[C@@H]1CC[C@@H]2[C@H](COc3ccc(NC(=O)c4cccc(F)c4)cc3C(=O)N2C)O1`, the inhibition was -0.62% (inactive).

Turning to `O=C(OC12CCCN(C1)/C(=C/c1ccccc1)C2)c1ccco1` (configuration not stated), the inhibition is -14.4% (inactive).

With `Cc1ccc(NC(=O)c2cc(C)nn2-c2ccccc2)c(C)c1`, the inhibition was -0.68% (inactive).

For the molecule `Cc1cc(C(=O)NC2CCCc3c2cnn3-c2cccc(C)c2C)c(C)o1` (configuration not stated), the inhibition is 44.6% (active).

Turning to `NS(=O)(=O)c1ccc(CCNc2nc(C(F)(F)F)nc3ccccc23)cc1`, the inhibition was 46.6% (active).

As to `Cc1nc(-c2ccc(Cl)cc2)sc1C1(C)CC(c2ccccc2F)=NO1` (configuration not stated), the inhibition was -23.8% (inactive).

With `CCCNC(=O)Nc1ccc2c(c1)C(=O)N(C)[C@H]1CC[C@H](CC(=O)NCC3CCCCC3)O[C@@H]1CO2`, the inhibition is 9.56% (inactive).

Take `COC(=O)C1CN(CCc2ccccc2)CCS(=O)(=O)N1Cc1cccc(Cl)c1` (configuration not stated): the inhibition is -5.31% (inactive).

As to `COC(=O)[C@]12C[C@H](CC(=O)NCCc3ccccc3OC)C(=O)N(Cc3ccco3)C1=C[C@H](C(C)C)O[C@@H]2C1CC1`, the inhibition was 3.03% (inactive).

On to `CCCC[C@H]1C2CC(OC(=O)NCc3ccccc3)C(C2)[C@H]2CCCCN21` (some centres not stated), for which the inhibition is 2.27% (inactive).

Regarding `CCCOc1ccc(Cc2c(O)nc(SC)[nH]c2=O)cc1C`, the inhibition is 17.2% (inactive).

As to `COc1cc(C(=O)NCC(=O)N2CC=C(c3ccccc3)CC2)cc(OC)c1OC`, the inhibition was 9.83% (inactive).

As for `COc1ccc2c(C(C)c3ccc(N)cc3)cn(C)c2c1` (configuration not stated), the inhibition was -15.8% (inactive).

On to `O=C(Nc1ccc(Cl)c(Cl)c1)N1CC=C(c2ccccc2)CC1`, for which the inhibition is -16.9% (inactive).

Regarding `Fc1ccc(COc2cccc(-c3n[nH]c(=S)o3)c2)cc1`, the inhibition is -3.8% (inactive).

Consider `COc1ccc(-c2cc(-c3nnc(SCc4ccc([N+](=O)[O-])cc4)n3N)[nH]n2)cc1`, for which the inhibition is 11.7% (inactive).

For the molecule `O=C(NC1CCC1)c1ccc(C#Cc2cccc(F)c2)c[n+]1[O-]`, the inhibition was 0.7% (inactive).

Regarding `CCOC(=O)c1cc(C(=O)Nc2ccc(S(=O)(=O)Nc3ccc(OC)cc3)cc2)nn1C`, the inhibition is 8.95% (inactive).

Take `Cc1ccc(NC(=O)C(c2ccccc2)N2CCN(C(=O)c3ccco3)CC2)cc1` (configuration not stated): the inhibition is 3.53% (inactive).

Regarding `c1csc(-c2nnc(SCc3nc4ccccc4[nH]3)o2)c1`, the inhibition is -10.7% (inactive).

Turning to `CCOc1ccc(NS(=O)(=O)c2ccc(Cl)c(C(=O)N(C)Cc3cccnc3)c2)cc1`, the inhibition was -10.5% (inactive).

Regarding `CCc1cc(-c2nnn(CCC3COCCO3)c2CC)ccc1-c1cn(Cc2ccc3ccccc3c2)nn1` (configuration not stated), the inhibition was 57.9% (active).

For the molecule `CC(=O)Nc1nc2ncccn2c1-c1ccc(C(F)(F)F)cc1`, the inhibition was 4.78% (inactive).

As for `CN(C(=O)c1cccc(NC(=O)Cc2ccc([N+](=O)[O-])cc2)c1)C1CCC1`, the inhibition is 33.2% (inactive).

As for `CCOc1ccc(Oc2c(Cl)cnn(-c3ccc(C)cc3)c2=O)cc1`, the inhibition is 7.75% (inactive).

Consider `N#C[C@]1(S(=O)(=O)c2ccccc2)C[C@@H]2ON=C(c3cccc(Br)c3)[C@@H]2C1`, for which the inhibition was 52.9% (active).

`CC(C)(C)c1ccc(Oc2ccc(N)cc2)cc1`: the inhibition is 100% (active).

On to `C=CCn1c(SCC(N)=O)nnc1-c1ccccc1OC`, for which the inhibition is 9.3% (inactive).

For `COc1ccc(-c2csc3ncnc(N4CCN(S(=O)(=O)c5cccc(F)c5)CC4)c23)cc1`, the inhibition was -7.61% (inactive).

As to `CC(C)CNS(=O)(=O)CC1NCCc2ccccc21` (configuration not stated), the inhibition is 10.8% (inactive).

Take `NC(=O)c1sc2nc3c(c(-c4ccccc4)c2c1N)CCC3`: the inhibition was 57.2% (active).

Take `Cc1csc(NC(=O)CN2CCCCCC2)n1`: the inhibition was 4.1% (inactive).

`COc1ccc(CNc2ncnc3ccccc23)cc1`: the inhibition was 56.7% (active).

Consider `CC(Nc1nc(C(F)(F)F)nc2ccccc12)c1cccs1` (configuration not stated), for which the inhibition was -15.1% (inactive).

With `CCOC(=O)N1CCN(C(=O)C[C@H]2C[C@@]3(C(=O)OC)C(=C[C@H](C(C)(C)C)O[C@@H]3C)N(Cc3ccc(Cl)cc3Cl)C2=O)CC1`, the inhibition is -1.12% (inactive).

As to `Clc1ccc(-n2c(SC/C=C/c3ccccc3)nnc2-c2ccco2)cc1`, the inhibition is 13.9% (inactive).

With `COc1ccc(C(=O)Nc2nc(-c3ccc(S(=O)(=O)N4CCOCC4)cc3)cs2)cc1`, the inhibition is 70.8% (active).

Consider `COC(=O)C[C@@H]1CC[C@H]2[C@@H](COc3ccc(NS(=O)(=O)CC(F)(F)F)cc3C(=O)N2C)O1`, for which the inhibition was -17.9% (inactive).

As for `Cc1ccsc1C(=O)OCC(=O)c1cc(C)n(CC2CCCO2)c1C` (configuration not stated), the inhibition was 87.1% (active).

As to `O=C(CSc1nc2ccccc2s1)NN=Cc1ccc(O)cc1O`, the inhibition is -18.2% (inactive).

Take `Cc1nn(C(C)C(=O)N2CCOCC2)c(=O)c2nn(-c3ccccc3)c(C)c12` (configuration not stated): the inhibition was 6.72% (inactive).

Consider `COc1ccc(NC(=O)C2Cc3c(-c4ccc(Cl)cc4)ccnc3O2)cc1` (configuration not stated), for which the inhibition is 5.98% (inactive).

Take `CC(=O)c1ccccc1OCc1ccc(C(=O)c2ccccc2)cc1`: the inhibition was 23.1% (inactive).

With `O=C1CC(c2ccc3c(c2)OCO3)N=C2N(CC3CC3)C/C(=C/c3ccccc3)N12` (configuration not stated), the inhibition was 20.7% (inactive).

With `CCCCNC(=O)C[C@@H]1C(=O)N(CCc2ccc(Cl)cc2)C2=CCCC[C@]21C(=O)OCC`, the inhibition is 15.3% (inactive).

With `Cc1ccc(Cn2cc(COC(=O)N(C)Cc3ccccc3)nn2)cc1`, the inhibition was 4.98% (inactive).

For the molecule `CCN(CC)S(=O)(=O)c1ccc(N(C)Cc2ccc(C(F)(F)F)cc2)nc1`, the inhibition is 41.6% (active).

In the case of `COc1ccc(-c2nc3ccc(Br)cn3c2Cc2ccc(C)cc2)cc1OC`, the inhibition is -32.3% (inactive).

Turning to `CC(C)(C)c1cc(C(=O)NN)n(Cc2ccc(Cl)cc2Cl)n1`, the inhibition was 12.5% (inactive).

Consider `C=CCN1C(=O)[C@H](CC(=O)N2CCN(C(=O)OCC)CC2)[C@@]2(C(=O)OCC)CCCC=C12`, for which the inhibition was -10.2% (inactive).

Consider `O=C(CSc1nc2ccccc2s1)N=Nc1c(O)[nH]c2ccccc12`, for which the inhibition was 8.58% (inactive).

With `CC(=O)Nc1ccc(-c2csc(NC(=O)Nc3ccccc3)n2)cc1`, the inhibition is 60.9% (active).

Turning to `Cc1cc(C(=O)NNC(=O)CCC2CCCCC2)c(C)o1`, the inhibition was 3.17% (inactive).

Consider `COc1ccccc1CNC(=O)CCn1c(=O)sc2ccccc21`, for which the inhibition was 4.05% (inactive).

As for `c1ccc(Cc2ccc(OCCn3ccnc3)cc2)cc1`, the inhibition was 54.5% (active).

Consider `C#Cc1ccc(NC(=O)C2(C)CCN2C(=O)Cc2ccc(-c3ccccc3)cc2)cc1` (configuration not stated), for which the inhibition is 66.9% (active).

With `O=S(=O)(c1ccccc1)N1CCC(c2nc3ccccc3o2)CC1`, the inhibition is -11.5% (inactive).

`Cc1ccc(NC(=O)Cn2cnc3c(OCc4ccccc4)ncnc32)cc1C`: the inhibition is 2.95% (inactive).

As to `C[C@H]1CCC/C=C/C(=O)c2c(O)cc(O)cc2CC(=O)O1`, the inhibition was 38.3% (active).
